IDE cell inh = cellular human IDE inhibition. inhibition, % at 5.59 µM. P14735. AID 434962. HEK cells, FAbetaB cleavage, fluorescence polarization. actives 0.41% (n = 320,000);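 active means percent inhibition above the average of all tested compounds plus 3 SD, set per screening campaign, cut at about 16% in these data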;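 further: IDE supplied by intact live HEK cells; FP after avidin binding of uncleaved biotin substrate so inhibition keeps polarization high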
Target sequence (P14735 whole entry, looked up): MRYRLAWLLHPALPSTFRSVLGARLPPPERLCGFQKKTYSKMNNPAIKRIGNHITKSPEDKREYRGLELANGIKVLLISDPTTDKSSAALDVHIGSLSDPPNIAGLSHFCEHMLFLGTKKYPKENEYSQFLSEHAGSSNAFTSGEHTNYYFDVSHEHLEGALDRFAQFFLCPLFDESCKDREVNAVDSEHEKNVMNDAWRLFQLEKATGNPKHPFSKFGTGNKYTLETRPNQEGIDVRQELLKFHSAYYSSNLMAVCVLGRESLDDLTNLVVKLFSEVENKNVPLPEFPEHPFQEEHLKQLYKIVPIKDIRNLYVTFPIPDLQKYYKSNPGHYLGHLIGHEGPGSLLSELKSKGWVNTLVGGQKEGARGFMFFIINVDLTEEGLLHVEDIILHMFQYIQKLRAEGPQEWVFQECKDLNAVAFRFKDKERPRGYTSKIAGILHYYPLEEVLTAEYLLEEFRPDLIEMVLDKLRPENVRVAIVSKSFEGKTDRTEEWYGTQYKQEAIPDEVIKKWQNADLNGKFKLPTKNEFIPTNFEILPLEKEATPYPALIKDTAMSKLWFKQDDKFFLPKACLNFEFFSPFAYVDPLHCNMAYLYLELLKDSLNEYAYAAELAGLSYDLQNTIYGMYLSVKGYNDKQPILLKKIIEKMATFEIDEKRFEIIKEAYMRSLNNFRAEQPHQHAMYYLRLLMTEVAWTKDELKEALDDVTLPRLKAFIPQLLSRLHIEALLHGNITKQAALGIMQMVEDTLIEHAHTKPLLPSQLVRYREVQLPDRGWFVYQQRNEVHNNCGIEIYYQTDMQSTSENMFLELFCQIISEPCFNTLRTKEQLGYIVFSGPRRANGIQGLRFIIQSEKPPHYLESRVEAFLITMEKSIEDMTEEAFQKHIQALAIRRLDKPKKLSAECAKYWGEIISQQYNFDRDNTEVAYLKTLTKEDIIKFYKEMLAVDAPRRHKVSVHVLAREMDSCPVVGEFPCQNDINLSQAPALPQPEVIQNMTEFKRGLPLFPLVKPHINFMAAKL
CRFR2-BP antag = CRF-BP/CRF-R2 complex antagonism; HEK293 CRF-R2/CRF-BP, CRF-induced calcium fluorescence; inhibition, % at 11.8 µM; actives 0.59% (n = 350,000); AID 588475;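 active means inhibition of the ligand-induced calcium signal above about 50% at the single tested concentration, limit read from the data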
Myeloid diff 2 = myeloid differentiation induction | calls only at 10 µM | ER-HoxA9 myeloid progenitors, lysozyme-GFP differentiation, flow cytometry | actives 1% (n = 360,000);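 active means normalized GFP-positive differentiation at or above the plate's own cutoff, the solvent-only control mean plus 3 SD; inconclusive means no clear call, values can overlap the other calls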;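 further: cells exposed to compound for four days before flow analysis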
TPT1 inh = blocks Candida albicans tRNA 2'-phosphotransferase; inhibition, % at 5 µM; AID 1962; actives 0.81% (n = 300,000); recombinant caTPT1, FP RNA substrate dephosphorylation;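 active means inhibition above the mean of all tested compounds plus 3 SD, set per screening campaign, cut at about 24% in these data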
IDE act = boosts human insulin-degrading enzyme activity in HEK cells | FAbeta-B cleavage, fluorescence polarization; 0% vehicle, 100% cell-free pure enzyme wells | activation, % at 5.96 µM | actives 0.073% (n = 340,000) | AID 493087;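 active means activation above the mean of all tested compounds plus 3 SD, set per screening campaign, cut at about 17% in these data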
CRFR2-BP ag = CRF-BP/CRF-R2 complex agonism. actives 0.46% (n = 350,000). activation, % at 13.2 µM. HEK293 CRF-R2/CRF-BP, calcium dye fluorescence (FLIPR); percent of saturating CRF peptide response;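 active means activation of at least 50%, plus an integration ratio under a set limit after plate pattern correction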
Each line names hits and unclear results; the compound was inactive in the other large screens. Rows were chosen to be rich in hits. Some 2.6% of all compounds tested hit in one or more screens of this group.

COc1ccc(/C=C2/C(=O)NC(=O)N(Cc3ccco3)C2=O)cc1	TPT1 inh 33 (no result: CRFR2-BP antag, Myeloid diff 2, IDE act, CRFR2-BP ag)
CCOC(=O)c1cc2ccccc2n1C1CCN(Cc2ccccc2)CC1	none (no result: IDE cell inh, CRFR2-BP antag, TPT1 inh, IDE act, CRFR2-BP ag)
Cc1c(N=Cc2c(O)n(C)c(=O)[nH]c2=O)c(=O)n(-c2ccccc2)n1C	none (no result: IDE act)
COc1ccc2c(c1OC)CN1CCc3cc4c(cc3[C@H]1C2)OCO4	none (no result: TPT1 inh)
COC(=O)C1=C(c2cccc(OCc3ccccc3)c2)C[C@@H]2CC[C@H]1N2C(=O)NCc1ccc(OC)cc1	Myeloid diff 2 active (no result: TPT1 inh)
Oc1c(Br)c(Br)c(Br)c(Br)c1Br	CRFR2-BP antag 58 (no result: TPT1 inh)
CCOC(=O)[C@]12Cc3cc(OC)ccc3[C@H]1N(C)C(=O)c1cc(OC)ccc12	none (no result: IDE cell inh, CRFR2-BP antag, TPT1 inh, IDE act, CRFR2-BP ag)
CCC(C)N1C(=O)/C(=C\c2cc3c4c(c2)CCCN4CCC3)C(=O)NC1=S (stereo unspecified)	none
O=C(Cn1nc(-c2ccccc2)ccc1=O)N1CCC2(CC1)OCCO2	none
O=C1NC(=O)C(CCc2ccncc2)(Cc2cccc(Cl)c2Cl)C(=O)N1c1ccc(Br)cc1 (stereo unspecified)	Myeloid diff 2 active
O=C(N/N=C/c1c(O)n(CCC2=CCCCC2)c(=S)[nH]c1=O)c1ccccc1	CRFR2-BP antag 55
C[C@H]1CC[C@@H]2[C@@H](C)[C@H]3[C@H](C[C@H]4[C@@H]5CC=C6C[C@@H](O[C@@H]7O[C@H](CO)[C@H](O)[C@H](O[C@@H]8O[C@H](CO)[C@@H](O)[C@H](O)[C@H]8O)[C@H]7O[C@@H]7O[C@@H](C)[C@H](O)[C@@H](O)[C@H]7O)CC[C@]6(C)[C@H]5CC[C@]34C)N2C1	TPT1 inh 28, CRFR2-BP ag 67
COCCNC(=O)c1c(NC(=O)c2ccc(Br)o2)n(Cc2ccccc2)c2nc3ccccc3nc12	Myeloid diff 2 active
CC(C)c1ccc(C(c2c(O)c3ccccc3oc2=O)c2c(O)c3ccccc3oc2=O)cc1	CRFR2-BP antag 64 (no result: IDE cell inh, TPT1 inh, IDE act)
Cc1ccc(C(O)(C(=O)OC(C)C)C(O)c2ccc(F)cc2)cc1 (stereo unspecified)	none (no result: IDE cell inh, CRFR2-BP antag, TPT1 inh, IDE act, CRFR2-BP ag)
CCCCCCCCCCOC(=O)CCN1CC1	CRFR2-BP antag 51 (no result: IDE cell inh, TPT1 inh)
Cc1cc(OC(=O)c2cccs2)c2c3c(c(=O)oc2c1)CCCC3	CRFR2-BP antag 52
Cc1ccc2c(c1)=C/C(=C\c1c(O)[nH]c(=S)[nH]c1=O)C(=O)N=2	IDE cell inh 16 (no result: CRFR2-BP antag, Myeloid diff 2, IDE act, CRFR2-BP ag)
CC1=C(C)CC2(C(=O)NC(=S)NC2=O)C(C)C1 (stereo unspecified)	CRFR2-BP ag 150 (no result: IDE cell inh, TPT1 inh)
O=C(C(=C1N(Cc2ccc(Cl)nc2)CCN1Cc1ccc(Cl)nc1)[N+](=O)[O-])C(Cl)Cl	CRFR2-BP ag 148
COC(=O)c1ccccc1N=Cc1c(O)[nH]c(=O)[nH]c1=O	none
CCN(CC)c1ccc(CNCCc2ccccc2F)cc1	none
C[N+]1=C(/C=C/Nc2ccccc2)C(C)(C)c2ccccc21	Myeloid diff 2 active
COc1ccc(CN2Cc3cc(N4CCCCC4)ccc3-n3nncc3C2)cc1	none (no result: IDE cell inh, CRFR2-BP antag, TPT1 inh, IDE act, CRFR2-BP ag)
COc1ccc(N=Cc2c(O)n(-c3ccc(C)cc3)c(=O)[nH]c2=O)cc1	none (no result: IDE act)
Cc1nn(Cc2ccccc2)c(C)c1C(=O)OCC(=O)Nc1ccccc1SCC#N	Myeloid diff 2 active
Cc1nc2ccccn2c1P(=S)(c1ccccc1)c1ccccc1	none (no result: IDE cell inh, CRFR2-BP antag, TPT1 inh, IDE act, CRFR2-BP ag)
COC1C(O)C(C)OC(OC2C(Oc3cccc4c(O)c5c(=O)oc6ccc(C)c7c(=O)oc(c34)c5c67)OC(C)C(O)C2O)C1O (stereo unspecified)	Myeloid diff 2 active (no result: IDE cell inh, TPT1 inh)
O=C(COc1ccccc1)N1CCN(CCN2C(=O)c3cccc4cccc(c34)C2=O)CC1	none
O=C(COc1ccccc1F)N1CCN(CCN2C(=O)c3cccc4cccc(c34)C2=O)CC1	CRFR2-BP antag 70
CCN1CC=C(c2c[nH]c3ccccc23)CC1	Myeloid diff 2 active
CC(=O)Nc1ccc(S(=O)(=O)N2Cc3ccccc3-n3nncc3C2)cc1	Myeloid diff 2 active (no result: IDE cell inh, TPT1 inh, IDE act)
CNc1ccc2oc(C[C@H]3O[C@@]4(CC[C@H]3C)O[C@H]([C@H](C)C(=O)c3ccc[nH]3)[C@H](C)C[C@H]4C)nc2c1C(=O)O	Myeloid diff 2 inconclusive, CRFR2-BP ag 211
O=c1oc2ccccc2c(O)c1C(c1ccc([N+](=O)[O-])cc1)c1c(O)c2ccccc2oc1=O	CRFR2-BP antag 82 (no result: IDE cell inh, TPT1 inh)
CC1CCC2[C@@H](C)C(=O)OC3O[C@]4(C)CCC1C32OO4 (stereo partly specified)	Myeloid diff 2 active
COC(=O)C1=C(c2cccc(OCc3ccccc3)c2)C[C@@H]2CC[C@H]1N2C(=O)NCc1ccccc1	none (no result: TPT1 inh)
CC1CCC2C(C)C(=O)OC3OC4(C)CCC1C32OO4 (stereo unspecified)	Myeloid diff 2 active
C/C(CC(c1ccccc1)c1c(O)c2ccccc2oc1=O)=N\Nc1ccc([N+](=O)[O-])cc1[N+](=O)[O-] (stereo unspecified)	none
CCN1/C(=C/C=C/C2=[N+](CC)c3ccccc3C2(C)C)C(C)(C)c2ccccc21	Myeloid diff 2 inconclusive, CRFR2-BP ag 139 (no result: IDE cell inh, TPT1 inh, IDE act)
COCCCn1c(-c2ccc(OC)cc2)cc(C(=O)NC2CCCCCCC2)c1C	CRFR2-BP antag 86
CCOC(=O)c1c(-n2c(C)cc(/C=C3\C(=O)NC(=O)N(C)C3=O)c2C)sc2c1CCCC2	none
CCC1CN2CCc3cc(OC)c(OC)cc3C2CC1CC1NCCc2c1[nH]c1ccc(O)cc21 (stereo unspecified)	CRFR2-BP antag 51 (no result: IDE cell inh, Myeloid diff 2, TPT1 inh)
CCOC(=O)[C@]12Cc3cc(Cl)ccc3[C@H]1N(C)C(=O)c1cc(OC)ccc12	Myeloid diff 2 active (no result: IDE cell inh, CRFR2-BP antag, TPT1 inh, IDE act, CRFR2-BP ag)
CC(=O)OC1CC2OC3C=C(C)CCC3(C)C1(C)C21CO1 (stereo unspecified)	none (no result: IDE cell inh, CRFR2-BP antag, TPT1 inh, IDE act, CRFR2-BP ag)
C=Cc1cc(OC)c2c(c1)c(=O)oc1c2cc(OC)c2c(O)ccc(C3OC(C)C(O)C(C)(O)C3O)c21 (stereo unspecified)	Myeloid diff 2 inconclusive (no result: IDE cell inh, TPT1 inh)
Cc1cccc(N2C(=O)NC(=O)/C(=C\c3cccn3-c3ccc(Cl)cc3)C2=O)c1	none
COc1ccc(-[n+]2c(-c3ccccc3)cc(-c3ccc(C)cc3)cc2-c2ccccc2)cc1	CRFR2-BP ag 82 (no result: Myeloid diff 2)
Cc1ccc(OC(=O)N(C)C[C@H]2OCc3cnnn3CCCC(=O)N([C@H](C)CO)C[C@@H]2C)cc1	none (no result: IDE cell inh, TPT1 inh, IDE act)
O=C(NCC1=C(c2cccc3ccccc23)C[C@@H]2CC[C@H]1N2Cc1ccco1)c1ccc([N+](=O)[O-])cc1	none (no result: IDE cell inh, TPT1 inh, IDE act)
CN1CCC(O)(c2cccs2)C(C(=O)c2cccs2)C1 (stereo unspecified)	none
O=C(COC(=O)c1cc(Br)cc(Br)c1O)NC12CC3CC(CC(C3)C1)C2	none (no result: IDE cell inh, CRFR2-BP antag, TPT1 inh, IDE act, CRFR2-BP ag)
Cc1[nH]c2ccccc2c1C(=O)CN1CC=C(c2ccccc2)CC1	none

Assay outcomes: PubChem, several laboratories
